Most compounds without a hit are left out; they make up all but 7.7% or so of the library.
PD-1 reversal – activators reversing PD-1 mediated T-cell inhibition. 29,000 tested, under 10 active. AID 2316. activation, % (concentration not given with the values). primary human CD4 T cells, PD-L1 beads, CellTiter-Glo 96 h; call rule not given here;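 also: 0% = median vehicle wells and 100% = positive control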
Shh pathway inh – blocks Sonic Hedgehog signaling; Shh-LIGHT2 Gli-luciferase reporter, 30 h; inhibition, % (no concentration beside the values); hit rate 2.1% among 22,000;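 active = mean inhibition across valid replicates above about 65%, limit read from the data; inconclusive = mean under the limit, yet half or more replicates past it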;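 also: pathway switched on by Shh-conditioned medium diluted 1 in 25 in low serum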
NOMO-1 viab – STK33 inhibitor candidate reducing NOMO-1 cell viability; NOMO-1 AML viability, CellTiter-Glo luminescence, 72 h; hit rate 7.5% among 37,000; inhibition, % (concentration not given with the values); in the data active = inhibition above about 80%; inconclusive = no clear call, values can overlap the other calls
Active calls of the source: *; ? = inconclusive; . = no result shown.

SMILES	PD-1 reversal	Shh pathway inh	NOMO-1 viab
C[C@@H]1CN([C@H](C)CO)C(=O)c2cccc(NS(=O)(=O)c3ccc(Cl)cc3)c2O[C@H]1CN(C)Cc1ccc(Oc2ccccc2)cc1	4.6	-11.1	49.6
CCOC(=O)c1ccccc1NC(=O)C(C)Oc1cc(C)c(Cl)c(C)c1 (configuration not stated)	.	.	35.4
Cc1ccc(S(=O)(=O)Nc2cccc3c2O[C@@H](CN(C)CC2CCCCC2)[C@@H](C)CN([C@H](C)CO)C3=O)cc1	-0.3	87.7*	51.4
C[C@H](CO)N1C[C@H](C)[C@@H](CN(C)Cc2ccc(-c3ccccc3)cc2)Oc2c(NC(=O)CCCCCC(=O)Nc3ccccc3N)cccc2C1=O	-1.9	.	125.0*
COc1ccc(NC(=O)CSc2nnc(-c3ccccc3)c(-c3ccccc3)n2)cc1	1.7	.	-18.6
COC(=O)COc1cccc(NC(=O)c2ccccc2-c2ccccc2C(=O)O)c1	3.1	.	-4.2
C[C@H](CO)N1C[C@H](C)[C@H](CN(C)Cc2ccc3c(c2)OCO3)Oc2ccc(NC(=O)C3CCCCC3)cc2C1=O	0.3	.	93.5*
COc1ccc(-c2cn(S(=O)(=O)c3ccccc3OC)nc2N)cc1OC	-3.1	.	18.6
C[C@H]1CN([C@@H](C)CO)C(=O)Cc2cc(NC(=O)Nc3ccc(F)cc3)ccc2O[C@H]1CN(C)S(=O)(=O)c1ccc(Cl)cc1	-2.0	13.3	114.4*
COc1ccc(S(=O)(=O)Nc2cccc3c2O[C@H](CN(C)Cc2ccc(C(=O)Nc4ccccc4N)cc2)[C@@H](C)CN([C@@H](C)CO)C3=O)cc1	-2.0	.	128.8*
O=C(Cn1cc(C(=O)c2ccccc2F)c2ccccc21)Nc1cccc(C(F)(F)F)c1	-2.4	.	44.6
C[C@H](CO)N1C[C@H](C)[C@@H](CN(C)Cc2ccc3c(c2)OCO3)Oc2ccc(NC(=O)C3CCCCC3)cc2C1=O	-0.6	.	21.8
COc1ccc(S(=O)(=O)Nc2ccc3c(c2)CC(=O)N([C@@H](C)CO)C[C@H](C)[C@@H](CN(C)Cc2ccc(C(=O)Nc4ccccc4N)cc2)O3)cc1	-1.0	.	45.3
Cc1cc(C)c(NC(=O)CSc2nnc(-c3ccc(F)cc3)n2C)c(C)c1	.	.	2.9
CC(C)Cc1cnc(CCC(N)=O)c(=O)[nH]1	0.6	-29.6	-15.5
C[C@@H]1CN([C@@H](C)CO)C(=O)Cc2cc(NC(=O)Nc3ccc4c(c3)OCO4)ccc2O[C@@H]1CN(C)Cc1ccc(C(=O)Nc2ccccc2N)cc1	-2.4	.	101.1*
C[C@H]1CN([C@@H](C)CO)C(=O)Cc2cc(NC(=O)CCN3CCOCC3)ccc2O[C@@H]1CN(C)Cc1ccc(-c2ccccc2)cc1	-0.2	65.1*	11.4
C[C@@H]1CN([C@H](C)CO)C(=O)c2cc(NC(=O)Nc3ccc4c(c3)OCO4)ccc2O[C@H]1CN(C)C(=O)Nc1ccc(C(F)(F)F)cc1	-0.2	0.4	23.2
C[C@@H]1CN([C@@H](C)CO)C(=O)Cc2cc(NS(=O)(=O)c3ccc(F)cc3)ccc2O[C@@H]1CN(C)CC1CCCCC1	-3.2	25.8	?
C[C@H](CO)N1C[C@H](C)[C@H](CN(C)Cc2ccccc2)Oc2ccc(NC(=O)Nc3ccccc3)cc2C1=O	2.5	.	13.2
C[C@@H]1CN([C@H](C)CO)C(=O)c2cccc(NC(=O)C3CCCCC3)c2O[C@@H]1CN(C)Cc1ccc(Oc2ccccc2)cc1	-1.6	12.0	24.8
C[C@@H]1CN([C@@H](C)CO)C(=O)c2cc(NC(=O)Nc3ccc(C(F)(F)F)cc3)ccc2O[C@@H]1CN(C)C(=O)Nc1ccc2c(c1)OCO2	-3.9	40.1	102.4*
COC(=O)COc1cccc(NC(=O)c2cccs2)c1	1.1	.	137.2*
C[C@@H]1CN([C@H](C)CO)C(=O)c2cccc(NC(=O)Nc3ccc(C(F)(F)F)cc3)c2O[C@@H]1CN(C)CC1CC1	0.9	11.4	20.2
C[C@@H]1CN([C@@H](C)CO)C(=O)c2cccc(NS(=O)(=O)c3ccc(Cl)cc3)c2O[C@H]1CN(C)S(=O)(=O)c1cccs1	.	-15.9	-0.1
SMILES	PD-1 reversal	Shh pathway inh	NOMO-1 viab
COc1ccc(-n2c(SCC(=O)Nc3cccc(C)c3C)nnc2-c2ccccc2)cc1	.	.	-3.8
CC1=CC(=O)C2=C(C)CC[C@@H]3[C@H](OC(=O)[C@H]3C)[C@@H]12	.	-49.9	11.9
Cn1ncc(Br)c1-c1nc2ccccc2[nH]1	-1.1	-21.9	3.9
Cc1ccc2oc(-c3ccc(Cl)c(NC(=O)COc4ccc(C)c(C)c4)c3)nc2c1	3.9	.	16.1
COc1ccc(OC)c(-n2c(=S)[nH]c3cc(C(=O)Nc4ccc(C)c(Cl)c4)ccc3c2=O)c1	-0.3	-29.9	-10.8
CC1=CC(C)C2(COC(=O)NC3CCCCC3)COC3(CCCC3)C1C2C (configuration not stated)	0.6	.	113.2*
COC(=O)[C@H](Cc1ccc(O)cc1)NC(=O)c1cccc(Cl)c1	-22.7	-16.4	110.4*
Cc1c(Cc2ccccc2)c(=O)oc2cc(OC(C)C)ccc12	-0.4	5.5	61.7
C[C@H](CO)N1C[C@H](C)[C@@H](CN(C)C(=O)Nc2ccc(F)cc2)Oc2ccc(NC(=O)Nc3ccc(C(F)(F)F)cc3)cc2C1=O	-2.9	0.2	28.9
OCCOCCN1CCN(C(c2ccccc2)c2ccc(Cl)cc2)CC1 (configuration not stated)	2.5	22.6	10.4
COc1cccc(/C=N/O)c1O	-1.1	23.8	8.0
C[C@@H]1CN([C@H](C)CO)C(=O)Cc2cc(NC(=O)Nc3cccc4ccccc34)ccc2O[C@@H]1CN(C)Cc1ccncc1	-1.0	.	31.5
COc1ccc(NC(=O)c2ccc3c(=O)n(Cc4ccco4)c(=S)[nH]c3c2)cc1OC	0.0	77.2*	16.3
Cc1ccc(C(C)C)cc1OCC(O)Cn1c(C)nc2ccccc21 (configuration not stated)	-7.6	.	105.5*
C[C@H](CO)N1C[C@H](C)[C@H](CN(C)Cc2ccc(-c3ccccc3)cc2)Oc2ccc(NC(=O)Nc3ccc(F)cc3)cc2C1=O	0.5	.	104.1*
CCn1c(SCC(=O)c2cccc([N+](=O)[O-])c2)nnc1-c1ccc(Cl)cc1	-0.4	.	15.9
CC12CC3CC(C1)CC(NC(=O)c1ccc(Cl)cc1Cl)(C3)C2	-1.2	-60.2	114.6*
C[C@@H]1CN([C@H](C)CO)C(=O)Cc2cc(NC(=O)Nc3ccc(C(F)(F)F)cc3)ccc2O[C@@H]1CN(C)Cc1ccc(C(=O)O)cc1	0.2	.	15.7
COC(=O)COc1cccc(NC(=O)c2ccc(NC(=O)c3ccco3)cc2)c1	-4.8	.	109.8*
CCCn1c(-c2cccs2)n[nH]c1=O	-2.1	-26.5	-1.6
C[C@H]1CN([C@@H](C)CO)C(=O)c2cccc(NC(=O)C3CCCCC3)c2O[C@@H]1CN(C)Cc1ccc(Oc2ccccc2)cc1	.	31.4	85.8*
Cc1ccccc1-c1nc2cc(NC(=O)COc3ccc(Br)cc3)ccc2o1	1.3	.	-2.1
Cc1nn(CC(O)COc2ccc3ccccc3c2)c(C)c1Br (configuration not stated)	-2.1	.	24.8
Cc1noc(C)c1S(=O)(=O)Nc1ccc2c(c1)CC(=O)N([C@H](C)CO)C[C@@H](C)[C@H](CN(C)Cc1ccc(C(=O)Nc3ccccc3N)cc1)O2	0.0	.	30.5
C[C@@H]1CN([C@H](C)CO)C(=O)c2cc(NC(=O)Cc3ccccc3)ccc2O[C@H]1CN(C)Cc1ccc2c(c1)OCO2	1.1	.	6.2
CC1CCN(S(=O)(=O)c2ccc(NC(=O)c3ccc(C(C)(C)C)cc3)cc2)CC1	-0.3	-60.7	114.2*

From PubChem
